G9a block = blocks human histone lysine methyltransferase G9a. 350,000 tested, 8.8% active. Potency, µM (titrated, usually from 102 µM), without a hit: top-dose activity, negative = inhibition, usual class: inhibitors. G9a H3K9 monomethylation, AlphaScreen, 2 h. Q96KQ7; also: % is scaled to controls: 0 for no effect and ±100 for the full control effect; nearly all actives have a fitted effect of over 75% in size
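Signal arises when biotinylated H3K9 peptide, once monomethylated, bridges streptavidin donor and antibody-captured acceptor beads. Enzyme at 20 nM was preincubated 15 min with test compounds; peptide 500 nM and SAM 20 uM then reacted for 2 h.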
JMJD2A Tudor = blocks the human JMJD2A Tudor domain; Potency, µM (titrated, usually from 114 µM), for inactives: at the highest dose activity change, negative = inhibition, actives largely listed as inhibitors; AID 504339; 390,000 tested, 4.4% active; AlphaScreen JMJD2A-Tudor / H3K4me3 peptide binding; also: % is scaled to controls: 0 for no effect and ±100 for the full control effect; nearly all actives have a fitted effect of over 50% in size
BAZ2B inh = inhibitors of human BAZ2B bromodomain | Q9UIF8 | 360,000 tested, 4.4% active | AID 504333 | Potency, µM (highest dose often 114 µM), for inactives: at the top dose activity change, negative = inhibition, usual class: inhibitors | AlphaScreen BAZ2B-H3K14Ac peptide displacement; also: % is scaled to controls: 0 for no effect and ±100 for the full control effect; nearly all actives have a fitted effect of over 60% in size
Target sequence (Q9UIF8 whole entry, looked up): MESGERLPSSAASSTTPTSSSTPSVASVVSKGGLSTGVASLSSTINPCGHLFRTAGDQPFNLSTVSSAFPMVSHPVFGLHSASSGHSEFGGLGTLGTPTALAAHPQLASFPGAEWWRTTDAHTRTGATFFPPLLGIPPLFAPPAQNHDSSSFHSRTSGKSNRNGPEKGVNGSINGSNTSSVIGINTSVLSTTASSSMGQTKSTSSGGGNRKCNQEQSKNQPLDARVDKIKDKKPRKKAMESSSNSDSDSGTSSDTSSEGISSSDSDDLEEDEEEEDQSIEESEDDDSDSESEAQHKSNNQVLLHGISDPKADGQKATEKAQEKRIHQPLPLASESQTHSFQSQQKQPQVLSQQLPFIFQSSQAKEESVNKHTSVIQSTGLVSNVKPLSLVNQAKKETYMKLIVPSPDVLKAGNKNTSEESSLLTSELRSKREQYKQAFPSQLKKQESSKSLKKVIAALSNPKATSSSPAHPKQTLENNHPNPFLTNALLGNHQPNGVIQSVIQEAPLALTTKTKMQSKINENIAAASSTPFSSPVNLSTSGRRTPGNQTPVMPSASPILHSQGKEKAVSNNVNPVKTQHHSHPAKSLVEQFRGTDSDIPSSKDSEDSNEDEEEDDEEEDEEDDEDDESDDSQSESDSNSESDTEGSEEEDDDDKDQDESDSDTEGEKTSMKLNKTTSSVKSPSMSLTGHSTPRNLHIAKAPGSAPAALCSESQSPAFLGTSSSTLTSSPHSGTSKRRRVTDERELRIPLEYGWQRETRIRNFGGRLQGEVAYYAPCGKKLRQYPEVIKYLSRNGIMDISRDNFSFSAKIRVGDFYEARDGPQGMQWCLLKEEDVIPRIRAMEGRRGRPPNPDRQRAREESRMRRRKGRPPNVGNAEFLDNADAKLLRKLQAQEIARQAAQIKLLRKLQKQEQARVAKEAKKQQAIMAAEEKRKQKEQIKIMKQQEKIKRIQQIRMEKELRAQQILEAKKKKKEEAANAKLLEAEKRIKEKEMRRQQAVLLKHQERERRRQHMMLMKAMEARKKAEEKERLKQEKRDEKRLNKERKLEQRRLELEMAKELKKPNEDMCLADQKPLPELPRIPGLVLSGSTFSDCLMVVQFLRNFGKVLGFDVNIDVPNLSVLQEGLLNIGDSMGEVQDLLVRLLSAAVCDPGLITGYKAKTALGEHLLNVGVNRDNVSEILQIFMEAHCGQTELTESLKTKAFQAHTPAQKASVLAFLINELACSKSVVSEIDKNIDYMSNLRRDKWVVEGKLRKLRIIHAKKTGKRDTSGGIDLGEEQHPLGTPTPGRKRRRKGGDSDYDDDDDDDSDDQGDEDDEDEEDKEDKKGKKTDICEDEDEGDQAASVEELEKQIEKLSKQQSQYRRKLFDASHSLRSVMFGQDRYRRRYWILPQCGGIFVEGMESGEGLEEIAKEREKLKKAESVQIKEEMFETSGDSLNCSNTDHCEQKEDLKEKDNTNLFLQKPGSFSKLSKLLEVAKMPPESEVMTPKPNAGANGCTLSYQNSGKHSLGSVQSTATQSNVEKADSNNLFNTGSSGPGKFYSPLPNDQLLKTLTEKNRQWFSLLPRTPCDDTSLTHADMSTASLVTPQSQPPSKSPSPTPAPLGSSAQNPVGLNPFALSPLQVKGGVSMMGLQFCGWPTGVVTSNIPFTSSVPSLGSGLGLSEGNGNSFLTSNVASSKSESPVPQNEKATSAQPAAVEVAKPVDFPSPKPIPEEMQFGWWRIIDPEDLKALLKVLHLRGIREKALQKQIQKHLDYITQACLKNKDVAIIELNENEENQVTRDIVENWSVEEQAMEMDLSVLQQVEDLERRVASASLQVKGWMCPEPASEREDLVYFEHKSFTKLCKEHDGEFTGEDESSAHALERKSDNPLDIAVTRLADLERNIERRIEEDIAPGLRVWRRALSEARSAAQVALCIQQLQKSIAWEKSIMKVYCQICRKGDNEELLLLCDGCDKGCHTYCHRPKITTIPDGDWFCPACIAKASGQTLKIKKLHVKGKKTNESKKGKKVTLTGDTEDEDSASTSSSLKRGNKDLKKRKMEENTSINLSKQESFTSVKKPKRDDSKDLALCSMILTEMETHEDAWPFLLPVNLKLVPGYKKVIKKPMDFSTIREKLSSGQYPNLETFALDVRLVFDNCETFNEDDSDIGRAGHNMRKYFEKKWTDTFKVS
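Multi-concentration screen (max 110 uM) measuring displacement of acetylated histone H3 peptide from BAZ2B by AlphaScreen, using 50 nM protein, 50 nM peptide and 10 ug/mL streptavidin donor plus Ni-chelate acceptor beads.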
L3MBTL1 block = L3MBTL1 (human) inhibition | Q9Y468 | 230,000 tested, 0.66% active | AID 485360 | Potency, µM (titrated, usually from 57.1 µM), inactives show at the top dose activity, negative = inhibition, most hits filed as inhibitors | AlphaScreen L3MBTL1–H3K9me1 peptide binding; also: % is scaled to controls: 0 for no effect and ±100 for the full control effect; nearly all actives have a fitted effect of over 60% in size
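First, the protein-peptide complex forms for 30 min at room temperature (L3MBTL1 50 nM, biotinylated H3K9me1 peptide 75 nM). Next, compounds are pin-transferred and incubated 30 min. Finally, AlphaScreen beads are added and read after 30 min.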
Sfp PPTase inh = inhibitors of Bacillus subtilis Sfp phosphopantetheinyl transferase; Biochemical Sfp PPTase activity, qHTS; Q9F4F7; 310,000 tested, 3.5% active; Potency, µM, for inactives: largest response in the series, negative = inhibition, actives largely listed as inhibitors; AID 1490;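 also: the enzyme is Sfp with the accession as filed and its product quenches rhodamine fluorescence; 0% = enzyme reaction without inhibitor and -100% = no enzyme wells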
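Buffer: 50 mM Hepes-Na pH 7.6, 10 mM MgCl2, 0.01% Nonidet P-40, 0.01% BSA. Enzyme 15 nM, pre-exposed to compound 15 min; substrates then added and fluorescence change tracked over 30 min.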
HP1b chromo inh = HP1-beta chromodomain-methylated histone interaction inhibition. Potency, µM (top dose mostly 114 µM), for inactives: at the highest dose activity change, negative = inhibition, actives largely listed as inhibitors. 390,000 tested, 0.56% active. AID 540317. P83916. AlphaScreen HP1-beta / biotin-H3K9me3 peptide binding; also: nearly all actives have a fitted effect of over 70% in size
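AlphaScreen: HP1-beta (50 nM) preformed 30 min with biotin-H3(1-18)K9me3 peptide (50 nM) in PBS pH 7.4, 0.01% Tween-20. Compound added for 30 min at RT, then streptavidin donor/nickel chelate acceptor beads (10 ug/mL) for 30 min.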
The depositor's hits bear a star; ? = inconclusive; · = not tested or not shown; ! = not active in a repeat; [ ] = dose if it differs, or a comment. Most compounds without a hit are left out; they make up all but 12% or so of the library. Calls follow the shape of the dose curve; as a rule, active = well fitted curve in the direction sought with a large enough effect; inconclusive = small, poorly fitted or top-dose-only effect, or another doubt; inactive = no such curve, though single readings can be large; an effect the other way counts as inactive or inconclusive. Potency is read from the fitted curve at half-maximal effect.

SMILES | G9a block | JMJD2A Tudor | BAZ2B inh | L3MBTL1 block | Sfp PPTase inh | HP1b chromo inh
CCN(CC)c1ccc(/C=C2\C(=O)NC(=S)N(C)C2=O)o1 | 12%[12.7 µM] | -26% | ? | -9% | -10% | -8%
O=[N+]([O-])c1cc(S(=O)(=O)c2ccc(O)c([N+](=O)[O-])c2)ccc1O | ? | 56µM* | 50µM* | 10µM* | -2% | ?
CC(C)N(Cc1ccccc1)C(=O)CCS(=O)(=O)c1ccc2c(c1)oc(=O)n2C | 71µM* | -4% | -19% | · | 4% | 51%
COC(=O)[C@@]1(Cc2ccc(F)cc2)[C@H]2c3cc(C(=O)N(C)C)[nH]c3C[C@H]2CN1C(=O)c1ccccc1 | ? | -20% | 50µM* | -12% | -25% | 10%
Cc1cccc(-n2nc(C)c(C(=O)N3CCN(c4ccccc4)CC3)c2-n2cccc2)c1 | -35%[59 µM] | ? | ? | · | · | -5%
COc1cc(OC)cc(C(=O)Nc2ccc(Br)cc2C(=O)c2ccccc2)c1 | 17%[59 µM] | -21% | -3% | -7% | 35µM* | 10%
CC(C)C1(C)N=C(c2ncccc2C(=O)O)NC1=O (centres undefined) | 32µM* | 22µM* | 28µM* | · | -28% | -3%
CC(=O)N1C[C@H](O)C[C@H]1C(=O)O | -16%[59 µM] | ? | 8% | 7% | · | 28%
COc1ccc(Cn2c(O)c(/C=N/NC(=O)c3ccccc3O)c(=O)[nH]c2=O)cc1 | -2%[59 µM] | 71µM* | 50µM* | 2% | ? | 27%
CCN(CC)CCCNC(=O)c1c(O)c2ccccc2n(Cc2ccccc2)c1=O | -22%[0.501 µM] | -30% | ? | 0% | -8% | 22%
CC/C(=C(\c1ccc(O)cc1)c1ccc(OCCN(C)C)cc1)c1ccccc1 | ? | 56µM* | 45µM* | · | 40µM* | -21%
COc1cccc(CNCCc2ccccc2)c1OC | 5% | -12% | -11% | 12% | 17% | 8%
CN1C(=O)C(=Cc2ccc(N3CCCCCC3)cc2)C(=O)N(C)C1=O | · | -17% | -15% | -12% | ? | 19%
C#Cc1cccc2c1c(C(=O)c1ccc(Cn3c(C)nc4cnccc43)c(F)c1)cn2C(=O)N(C)C | · | · | · | · | -8% | ·
CC(C)N1CCN(c2ccc(O)cc2)CC1 | 8.9µM* | ? | -6% | -8% | -91% | ?
O=c1[nH]c(=O)n([C@H]2C[C@H](O)[C@@H](CO)O2)cc1/C=C/Br | 17%[12.7 µM] | · | · | · | 3% | ·
CC1CC[C@@]2(NC1)OC1CC3C4CC[C@@H]5CC(O)CC[C@@]5(C)C4CC[C@]3(C)C1C2C (some centres undefined) | -6%[2.33 µM] | · | · | · | 6% | ·
C=CCN(CC(=O)c1sc(C(=O)OCC)nc1C)c1cccc(Br)c1 | · | ? | · | · | · | -2%
CN(C)C(Cc1ccc(Cl)cc1)C(=O)c1ccccc1 (centres undefined) | 45µM* | -15% | -6% | -4% | 4% | 12%
CCCCn1c(O)c(/C=C2\C=Nc3ccccc32)c(=O)[nH]c1=O | 71µM* | -22% | -5% | · | -8% | 13%
CNC(=O)Oc1ccc2ncccc2c1 | 45µM* | 8% | -2% | 0% | 2% | 46%
CCCOc1ccc(C(=O)CCC(=O)NNC(=O)c2ccncc2)cc1 | 56% | -6% | 5% | · | 12% | 29%
COc1ccc(CN2CCN(C(=O)Cc3ccccc3)CC2)c(OC)c1 | 20µM* | 2µM* | 56µM* | 2% | -14% | ?
Cc1ccc(NC(=O)CN2C(=O)CN=C(c3ccccc3)c3cc(Cl)ccc32)cc1 | ? | -35% | -24% | · | -1% | -6%
CC1=C2C(=O)C3C(CC=C4C[C@@H](O)CC[C@@]43C)[C@@H]2CC[C@]12O[C@@H]1C[C@H](C)CN[C@H]1C2C (some centres undefined) | · | · | · | · | 4% | ·
SMILES | G9a block | JMJD2A Tudor | BAZ2B inh | L3MBTL1 block | Sfp PPTase inh | HP1b chromo inh
N#CC(C#N)=NNc1ccc(-n2ccc(C(F)(F)F)n2)cc1 | 32µM* | ? | 32µM* | · | -4% | -18%
COc1ccc(CCNC(=O)c2ccc3c(c2)N(Cc2cccc(Cl)c2)C(=O)CS3)cc1OC | ? | -23% | -16% | · | · | 13%
C=CCn1c(C2CC2)n[nH]c1=S | 45µM* | ? | -24% | 23% | -23% | 40%
COc1ccc2c(c1)CCc1c(C(=O)Nc3c(C)nn(Cc4ccccc4C)c3C)noc1-2 | ? | -23% | -13% | · | · | 9%
COc1ccccc1NS(=O)(=O)c1cc(NC(=O)c2ccc(Cl)nc2)ccc1N1CCCC1 | · | 56µM* | · | -6% | · | ?
CCN1CCN(C(=O)Cc2coc3ccc4ccccc4c23)CC1 | 50µM* | -22% | -26% | · | 6% | -1%
CCCN(CCC)c1c([N+](=O)[O-])cc(C(F)(F)F)cc1[N+](=O)[O-] | · | · | · | · | 4% | ·
Oc1ccc2c3c1O[C@H]1c4c(c5ccccc5n4Cc4ccccc4)C[C@@]4(O)C(C2)N(CC2CC2)CC[C@]314 | -40%[59 µM] | · | · | · | -17% | ·
CCN(CC)c1ccc(N=Cc2c(O)n(-c3ccccc3C)c(=O)[nH]c2=O)cc1 | ? | ? | ? | -16% | ? | -7%
O=[N+]([O-])c1ccccc1 | 28%[59 µM] | · | · | · | 23% | ·
CCc1ccc(N2C(=O)NC(=O)/C(=C/c3cccn3CCOc3ccc(C(C)CC)cc3)C2=O)cc1 (centres undefined) | 10%[59 µM] | -17% | -36% | -14% | 11% | 13%
O=C1NS(=O)c2cc([N+](=O)[O-])cc([N+](=O)[O-])c21 (centres undefined) | · | -14% | ? | 1% | 18µM* | 44%
O=C(/C=C/c1ccc(Cl)cc1)N[C@@]12CCC(=O)[C@@H]3Oc4c(O)ccc5c4[C@@]31CCN(CC1CC1)C2C5 | 16%[59 µM] | · | · | · | 16% | ·
CCOC(=O)c1ncc2[nH]c3ccc(OCc4ccccc4)cc3c2c1COC | 13%[59 µM] | · | · | · | 10% | ·
CCCC(Cn1cncn1)c1ccc(Cl)cc1Cl (centres undefined) | · | · | · | · | 7% | ·
Cc1ccc(CC(=O)N2CCN(Cc3ccccc3)CC2)cc1 | -52% | -10% | -21% | -1% | 21% | 58%
Cn1c(C(=O)NCCOc2ccccc2Cl)cc(=O)n(C)c1=O | -11%[59 µM] | -23% | -22% | · | 23% | 53%
CN(C)c1ccc(NC(=O)CN2C(=O)CN=C(c3ccccc3)c3ccccc32)cc1 | · | 56µM* | 40µM* | -17% | -1% | ?

Bioassay records (PubChem BioAssay)
